30 molecules from PubChem BioAssay (NCATS) can be followed below.

Results filed as inconclusive are left out. Where a call stands in place of a potency, no number is given. Activity calls are given as the source filed them. Calls follow the shape of the dose curve; as a rule, active = well fitted inhibition curve with a large enough effect; inconclusive = small, poorly fitted or top-dose-only effect; inactive = flat fitted curve, though single readings scatter.

This assay is described as follows: qHTS of Trypanosoma Brucei Inhibitors: LOPAC Validation (AID 624147). The following applies: purified enzyme assay, luminescence, 45 min; series mostly up to 57.5 µM. In outline:
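Quantitative HTS: titrated library compounds versus trypanosomal pyruvate kinase in TEA buffer (pH 7.2) containing KCl, MgCl2, BSA and Tween-20. Reactions were initiated with ADP, 130 uM final. Kinase-Glo Plus luminescence was read after 45 min at RT.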
(In general: qHTS replaces the single test concentration by a dilution series.)
Turning to `N=C(N)SCCc1ccc(CCSC(=N)N)cc1`, the Potency result is “inactive”.
In the case of `CCCCCCCCCCCCCCCC(=O)NCC(COP(=O)([O-])OCC[N+](C)(C)C)OCC` (stereo not given), the Potency entry was “inactive”.
For the molecule `CN(C)CCCO[C@@H]1[C@H]2OC(C)(C)O[C@H]2O[C@@H]1[C@H](O)CO`, the Potency entry is “inactive”.
For `NC[C@H]1O[C@@H](n2cnc3c(N)ncnc32)[C@H](O)[C@@H]1O`, the Potency entry was “inactive”.
In the case of `O=C1O/C(=C/Br)CCC1c1cccc2ccccc12` (stereo not given), the Potency entry was “inactive”.
For the molecule `NCCNC(=O)c1ncsc1-c1cccc(F)c1`, the Potency result was “inactive”.
Turning to `CCOC(=O)C1=C(C)NC(C)=C(C(=O)OCC)C1c1c(F)c(F)c(F)c(F)c1F`, the Potency entry was “inactive”.
Consider `NCCCS(=O)(=O)O`, for which the Potency result was “inactive”.
On to `O=c1[nH]c2cc(C(F)(F)F)ccc2n1-c1cc(C(F)(F)F)ccc1O`, for which the Potency entry was “inactive”.
Regarding `CO/N=C(\C(=O)N[C@@H]1C(=O)N2C(C(=O)O)=C(COC(C)=O)CS[C@H]12)c1csc(N)n1`, the Potency entry is “inactive”.
Turning to `NC[C@@H]1O[C@H](C23CC4CC(CC(C4)C2)C3)Cc2c1ccc(O)c2O`, the Potency entry was “inactive”.
Turning to `CC[C@@H](C)[C@H]1O[C@]2(CC[C@H]1C)C[C@@H]1C[C@@H](CC=C(C)[C@@H](O[C@H]3C[C@H](OC)[C@@H](O[C@H]4C[C@H](OC)[C@@H](O)[C@H](C)O4)[C@H](C)O3)[C@@H](C)C=CC=C3CO[C@@H]4[C@H](O)C(C)=C[C@@H](C(=O)O1)[C@]34O)O2`, the Potency result is “inactive”.
For the molecule `NCCCCCCCCCCN`, the Potency result was “inactive”.
On to `O=S(=O)(c1cccc2c(I)cccc12)N1CCCNCC1`, for which the Potency result is “inactive”.
Regarding `CCCCC#Cc1nc(NC)c2ncn([C@@H]3O[C@H](CO)[C@@H](O)[C@H]3O)c2n1`, the Potency result is “inactive”.
For the molecule `O=C(c1ccc(OCCCc2cnc[nH]2)cc1)C1CC1`, the Potency result is “inactive”.
With `C#C[C@]1(O)CC[C@H]2[C@@H]3CCC4=Cc5oncc5CC4(C)[C@H]3CCC21C` (stereo not given in full), the Potency result was “inactive”.
Take `O=C(c1ccc(Cl)cc1)N1CCN(c2ccc([N+](=O)[O-])c3ncccc23)CC1`: the Potency result was “inactive”.
On to `Cn1cc(C2=C(c3ccc(Cl)cc3Cl)C(=O)NC2=O)c2ccccc21`, for which the Potency entry was “inactive”.
The value for `Cn1c(=O)c2[nH]c(-c3ccccc3)nc2n(C)c1=O` was “inactive”.
Take `Nc1nc(Cl)nc2c1ncn2[C@@H]1O[C@H](COP(=O)(O)OP(=O)(O)OP(=O)(O)O)[C@@H](O)[C@H]1O`: the Potency result is “inactive”.
Turning to `CNc1ncnc2c1ncn2[C@@H]1O[C@H](CO)[C@@H](O)[C@H]1O`, the Potency entry was “inactive”.
As for `CCCCCCCCCCCCCCCC(=O)OC(CC(=O)O)C[N+](C)(C)C` (stereo not given), the Potency result was “inactive”.
As for `c1ccc(-c2ccccn2)nc1`, the Potency entry was “inactive”.
Consider `NO`, for which the Potency result was “inactive”.
The value for `O=[N+]([O-])c1ccc(CSc2ncnc3c2ncn3[C@@H]2O[C@H](CO)[C@@H](O)[C@H]2O)cc1` was “inactive”.
As to `C[C@@H](NC(=O)/C(C#N)=C/c1ccc(O)c(O)c1)c1ccccc1`, the Potency result was “inactive”.
For `CN1C2CCC1CC(OC(=O)C(O)c1ccccc1)C2` (stereo not given), the Potency entry is “inactive”.
Turning to `Cc1cc2c(cc1Cl)N(C(=O)Nc1ccc(Oc3cccnc3C)nc1)CC2`, the Potency entry was “inactive”.
The result for `NC(=O)C(=O)O` reads “inactive”.
